Assay results as given in PubChem BioAssay.
Calls of active or inactive are those of the source.

Assays:
Albumin (Bos taurus) = Albumin (Bos taurus) (UniProt P02769); assay: compounds binding labelled BSA control protein – biochemical, small-molecule microarray, Alexa647 label, 635/667 nm fluorescence, artefact control for SMM control protein annotation, profiling panel (AID 1118); settings: BSA-A647 binding, fluorescence 635 nm, higher = more signal;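 further: score merges 667 nm emission intensity and signal-to-noise per printed compound spot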
[1] = probe aXIP binding to arrayed compounds – biochemical, NeuroSMM set, 635/667 nm fluorescence, primary screen (AID 1119); settings: small-molecule microarray, higher = more signal, called active from +8 up or from −8 down;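 further: probe is the protein aXip251-270 applied at 1 µg/mL to compound-printed slides; binding of probe to printed compounds measured as 667 nm fluorescence plus signal to noise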
[2] = probe aNOTCH3 binding on compound microarray – biochemical, small-molecule microarray, 635/667 nm fluorescence, primary screen (AID 1120); settings: higher = more signal;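 further: probe is a biotin-tagged antibody raised against NOTCH3 rather than NOTCH3 protein; score merges spot fluorescence near 667 nm with spot signal to noise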
[3] = probe aNOTCH2 binding on compound microarray – biochemical, small-molecule microarray, 635/667 nm fluorescence, primary screen (AID 1121); settings: higher = more signal;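 further: score merges feature fluorescence read at 667 nm with its signal to noise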
[4] = molecular target: Carbonic anhydrase 2 (Homo sapiens) (UniProt P00918); assay: compounds binding carbonic anhydrase 2 – biochemical, small-molecule microarray, Alexa647-labelled CAII, profiling panel (AID 1122); settings: CAII-A647 binding fluorescence, higher = more signal
[5] = COS7 lysate on small-molecule microarray, probe aHis, 635 nm (AID 1123); settings: COS7 cell lysate, fluorescence, higher = more signal;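 further: z-score combines 667nm fluorescence intensity with signal-to-noise per printed compound spot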
[6] = probe aLAP1 signal on lysate-treated microarray – cell lysate, small-molecule microarray, COS7 lysate, primary screen (AID 1124); settings: probe aLAP1, fluorescence, higher = more signal;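 further: lysate comes from COS7 cells expressing LAP1 and is applied at 0.3 µg/mL; score merges spot fluorescence near 667 nm with signal-to-noise over triplicate slides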
Sam68 (KHDRBS1) = assay: compounds binding KHDRBS1 protein – biochemical, small-molecule microarray, 635 nm fluorescence, primary screen (AID 1125); settings: higher = more signal;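 further: score merges 667 nm channel intensity with signal to noise over triplicate slides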
[7] = tested on: Chordin-like protein 2 (CHRDL2); assay: compounds binding chordin-like 2 – biochemical, small-molecule microarray, 635 nm fluorescence, primary screen (AID 1126); settings: fluorescence 635 nm, higher = more signal;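 further: printed compound slides probed with Chrdl2 protein at 4 µg/mL for 1 h at 4 C; score merges 667 nm emission intensity with signal to noise over three replicate slides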
[8] = molecular target: Concanavalin-A (Canavalia ensiformis) (UniProt P02866); assay: compounds binding concanavalin A lectin – biochemical, small-molecule microarray, Alexa647 label, 635 nm, artefact control for SMM control protein annotation, primary screen (AID 1127); settings: ConA-A647 binding fluorescence, higher = more signal;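 further: z combines 667 nm emission intensity with signal-to-noise across three replicate slides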
Chain of Concanavalin-A (Canavalia ensiformis) (P02866 whole entry, looked up): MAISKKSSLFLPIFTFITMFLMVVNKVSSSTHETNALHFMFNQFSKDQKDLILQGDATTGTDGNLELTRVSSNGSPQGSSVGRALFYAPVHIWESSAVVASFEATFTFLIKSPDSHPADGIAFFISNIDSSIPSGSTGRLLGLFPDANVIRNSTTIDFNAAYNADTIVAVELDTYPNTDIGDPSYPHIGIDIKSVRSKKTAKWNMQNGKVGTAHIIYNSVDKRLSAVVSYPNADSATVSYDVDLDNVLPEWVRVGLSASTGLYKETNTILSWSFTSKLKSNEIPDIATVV

Chain of Albumin (Bos taurus) (P02769 whole entry, looked up): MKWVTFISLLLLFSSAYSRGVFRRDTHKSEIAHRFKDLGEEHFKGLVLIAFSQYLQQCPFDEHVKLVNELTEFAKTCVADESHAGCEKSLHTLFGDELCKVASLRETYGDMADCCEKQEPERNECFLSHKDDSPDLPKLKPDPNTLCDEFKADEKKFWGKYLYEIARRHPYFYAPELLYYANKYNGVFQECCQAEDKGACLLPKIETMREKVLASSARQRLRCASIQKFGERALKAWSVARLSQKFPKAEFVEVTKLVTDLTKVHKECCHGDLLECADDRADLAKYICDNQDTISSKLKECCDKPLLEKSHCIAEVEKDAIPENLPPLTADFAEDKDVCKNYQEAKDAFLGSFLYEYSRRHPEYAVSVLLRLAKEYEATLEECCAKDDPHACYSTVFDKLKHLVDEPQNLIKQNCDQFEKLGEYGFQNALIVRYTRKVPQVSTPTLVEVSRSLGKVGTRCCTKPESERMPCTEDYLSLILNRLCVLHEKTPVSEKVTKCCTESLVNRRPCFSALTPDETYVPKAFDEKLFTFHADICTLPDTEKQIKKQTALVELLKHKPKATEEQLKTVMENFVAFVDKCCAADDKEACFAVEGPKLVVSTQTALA

SMILES	composite z-score (Albumin (Bos taurus))	composite Z-score [1]	composite z-score [2]	composite z-score [3]	composite z-score [4]	composite z-score [5]	composite z-score [6]	composite z-score (Sam68 (KHDRBS1))	composite z-score [7]	composite z-score [8]
O=C1O[C@@H](c2ccccc2)[C@@H](c2ccccc2)N2[C@@H](c3ccccc3OCCO)[C@]3(C(=O)Nc4ccc(C#CCCO)cc43)[C@@H](C(=O)Nc3nc4ccccc4s3)[C@H]12	0.792	0.229 (inactive)	0.302	0.0203	0.428	1.28	1.33	1.31	0.529	1.14
CCOC(=O)C1=CC[C@@H](c2ccccc2)N(S(=O)(=O)c2ccc(C)cc2)C1	0.425	-0.0056 (inactive)	0.283	-0.0176	0.38	0.522	0.786	0.143	0.565	-0.264
C[n+]1ccc(CCCO)cc1	-0.911	0.165 (inactive)	0.182	-0.0211	0.321	2.53	1.6	0.0844	0.127	-0.0858
CC(C)CNC(=O)[C@@]1(c2ccc([N+](=O)[O-])cc2)CC(=O)N(C2CCCCC2)[C@@H]1c1ccc(CO)cc1I	0.441	0.0911 (inactive)	-0.0598	-0.0761	0.469	1.86	0.15	0.754	-0.662	0.282
C=C[C@@H](COC(C)=O)NS(=O)(=O)c1ccc(Br)cc1	-0.0541	0.486 (inactive)	-0.0728	-0.0859	0.28	0.151	-0.0973	0.597	0.0699	0.205
COc1ccc(NN2C(C(O)c3ccco3)C=CC3C(=O)N(C4CCCCC4)C(=O)C32)cc1 (stereo not given)	0.749	0.0786 (inactive)	0.353	-0.115	0.377	1.44	0.564	1.32	0.0446	1
O=C1O[C@@H](c2ccccc2)[C@@H](c2ccccc2)N2[C@@H](c3ccc(O)cc3)[C@]3(C(=O)Nc4ccccc43)[C@@H](C(=O)Nc3nc4ccccc4s3)[C@H]12	0.625	-0.8 (inactive)	0.0695	-0.144	0.613	1.39	0.399	1.31	0.0129	1.17
[N-]=[N+]=Nc1ccccc1[C@H]1OC(c2ccc(OCCCO)cc2)=N[C@@]1(CCS(=O)(=O)c1ccccc1)C(=O)N1CCCCC1	0.949	-0.311 (inactive)	0.355	-0.0439	0.647	2.65	0.0866	1.3	-0.106	1.19
C=CCN1C(=O)[C@@]2(CCC(=O)OC(C)(C)C)N=C(c3ccc(OCCCO)cc3)O[C@H]2c2ccccc21	0.71	0.0873 (inactive)	0.108	0.0484	0.654	1.33	0.0616	0.817	0.145	1.16
COc1ccc(C(O)C2C=CC3C(=O)N(Cc4ccccc4)C(=O)C3N2n2cnnc2)c2ccccc12 (stereo not given)	0.626	0.624 (inactive)	-0.0238	-0.125	0.783	1.65	0.686	1.01	-2.13	0.388
C[C@H]1ON(c2ccc(C(=O)OC(C)(C)C)cc2)[C@@H](c2ccc(O)cc2)[C@@H]1C(=O)N1C(=O)OC[C@@H]1c1ccccc1	0.393	-0.281 (inactive)	0.0218	-0.126	0.454	0.741	0.295	1.32	0.456	0.768
COc1ccc([Si](C)(C)[C@H]2[C@H](CCn3cc(CCO)nn3)O[C@@]3(C(=O)N(Cc4ccc(N5C(=O)c6cccc7cccc5c67)cc4)c4ccccc43)[C@@H]2C)cc1	0.627	-0.777 (inactive)	0.0996	-0.14	0.345	1.04	0.303	1.29	0.628	0.962
CCOC(=O)C[C@H]1[C@H](OC(=O)c2ccccc2-c2ccccc2)[C@@H](NC(=O)CC(C)C)c2cc(OCCCO)ccc2N1C(=O)c1ccc2ccccc2n1	0.641	0.675 (inactive)	-0.0031	-0.13	0.431	0.578	0.452	0.569	0.224	0.629
C=CCOC(=O)[C@@H]1[C@H]2C(=O)O[C@H](c3ccccc3)[C@H](c3ccccc3)N2[C@H](c2ccc(OCCOC(=O)[C@H]3C[C@H]4C(=O)N[C@@H](CCCCNC(C)=O)C(=O)N4[C@H]3c3cccc(OCCO)c3)cc2)[C@@]12C(=O)Nc1ccc(I)cc12	-1.29	0.783 (inactive)	-0.016	-0.12	0.336	1.13	0.583	1.31	1.06	1.15
CC(C)C[C@@H]1NC(=O)[C@H]2C[C@@H](C(=O)NCCCCCC[N+](C)(C)C)[C@@H](c3cccc(OCCO)c3)N2C1=O	0.107	0.831 (inactive)	-0.0967	-0.169	0.377	1.02	0.384	0.374	0.964	0.869
COc1ccc([Si](C)(C)[C@H]2[C@H](CCn3cc([C@H](O)c4ccccc4)nn3)O[C@@]3(C(=O)N(Cc4ccc(N5CCC5=O)cc4)c4ccccc43)[C@@H]2C)cc1	0.0383	-0.128 (inactive)	-0.0647	-0.167	0.0133	0.418	0.142	0.654	0.786	0.672
Cc1ccc(F)cc1S(=O)(=O)N[C@@H]1CCN(Cc2ccc(OC(C)C)cc2)C1	0.175	-0.491 (inactive)	-0.201	-0.154	0.359	-0.453	-0.182	-0.649	0.504	-1.41
COc1cc2c(cc1OC)CN(C(=O)[C@H]1[C@@H]3C(=O)O[C@@H](c4ccccc4)[C@@H](c4ccccc4)N3[C@@H](c3ccc(OCCO)cc3)[C@]13C(=O)Nc1ccc(C#CC4(O)CCCCCC4)cc13)CC2	0.822	-0.195 (inactive)	-0.337	-0.126	0.619	1.52	0.491	1.29	0.739	1.18
COCCOC(=O)N1C(=O)[C@@]2(c3cc(C#CC4(O)CCCCCC4)ccc31)[C@H](C(N)=O)[C@H]1C(=O)O[C@H](c3ccccc3)[C@H](c3ccccc3)N1[C@@H]2c1ccccc1OCCO	0.199	-0.526 (inactive)	-0.6	-0.219	0.541	2	0.591	1.31	0.369	0.845
C=C(C(=O)CC[C@H](OC(=O)c1cccnc1)c1ccc(CO)o1)C(C)C	0.0812	0.674 (inactive)	0.0596	-0.0633	0.655	0.403	0.309	0.839	0.302	0.645
CO[C@H]1O[C@H](CO)[C@@H](OC(=O)Nc2ccc(Oc3ccccc3)cc2)[C@H](OC(=O)Nc2ccccc2-c2ccccc2)[C@@H]1OC(=O)Nc1ccccc1-c1ccccc1	0.814	-0.098 (inactive)	0.182	0.247	0.482	2.31	1.09	1.32	-0.139	1.14
COC1(C)CN(Cc2ccccc2Br)[C@H](/C=C/c2ccccc2)[C@H](Cc2ccccc2)O1 (stereo not given in full)	-0.403	0.0873 (inactive)	-0.236	-0.198	0.0397	0.203	-0.195	-0.435	-0.77	-0.0737
CC(C)(C)OC(=O)CC[C@]1(C(=O)O)N=C(c2ccc(OCCCO)cc2)O[C@H]1c1ccccc1	0.419	-0.179 (inactive)	0.318	-0.203	0.808	0.787	0.448	-0.612	-0.556	0.206
COc1cc(OC)c(C(O)C2C=CC3C(=O)N(c4ccccc4)C(=O)C3N2Nc2ccc(C#N)cc2)cc1Br (stereo not given)	1.01	1.5 (inactive)	0.334	0.401	0.849	2.49	1.41	1.15	0.355	1.04
CN1C2C=C(CCCO)C(C3C(=O)N(C(N)=O)C(=O)C32)C1c1cccs1 (stereo not given)	-0.435	-0.394 (inactive)	-0.179	0.61	0.409	0.924	-0.212	0.226	1.51	-0.0398
O=C(CS)NCCCCCCNC(=O)[C@@H]1C[C@@H]2C(=O)N3CCC[C@H]3C(=O)N2[C@@H]1c1cccc(OCCO)c1	0.848	-0.19 (inactive)	-0.225	0.0063	0.635	2.81	-0.0386	1.3	0.454	1.1
